Hits are enriched below; roughly 9.4% of the tested compounds scored in any of these assays.
ELG1 genotoxic: induces genotoxicity in HEK293T cells with luciferase-tagged ELG1. 330,000 compounds, 1.3% hits. Potency, µM (titrated, usually from 46 µM), for inactives: at the top dose activity change, positive = activation, actives largely listed as activators. HEK293T ELG1-luciferase reporter, luminescence, 16 h. AID 504466; note: % of control where 0% means no effect; nearly all actives have a fitted effect of over 60% in size
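Cells (2,000/well) expressing the ELG1-luciferase fusion are dosed by pin tool and kept 16 hr at 37 °C, 5% CO2. Signal comes from ONE-Glo luciferase reagent after 30 min at room temperature.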
Rab9 promoter act: Rab9 promoter activation; Huh7 Rab9 promoter-luciferase reporter, luminescence, 24 h; Potency, µM (series often up to 9.22 µM), without a hit: top-dose activation, negative = inhibition, usual class: activators; 320,000 compounds, 2.8% hits; AID 485297; note: % of control where 0% means no effect; nearly all actives have a fitted effect of over 60% in size
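Huh7 reporter line, Rab9 promoter upstream of luciferase. Compound exposure 24 h at 37 °C in reduced-serum medium with 10% FBS. Read-out: luminescence.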
NPC1 prom act: NPC1 promoter activation. 320,000 compounds, 2.4% hits. Huh7 NPC1 promoter luciferase reporter, 24 h. Potency, µM (highest dose often 9.22 µM), without a hit: at the top dose activation, usual class: activators; note: % of control where 0% means no effect; nearly all actives have a fitted effect of over 60% in size
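Stable NPC1-promoter luciferase Huh7 line; cpd (DMSO) 24 h, 37 °C, 5% CO2; Amplite luciferase reagent 10 min RT; luminescence readout. qHTS format.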
ELG1 repair inh: blocks ELG1-dependent DNA repair in HEK293T cells; HEK293T ELG1-luciferase reporter, luminescence, 16 h; DNA damage induced by 5-fluorouridine; Potency, µM (series often up to 46.1 µM), without a hit: at the top dose activity change, negative = inhibition, actives largely listed as inhibitors; 330,000 compounds, 2.3% hits; note: % is set by controls: 0 for no effect and ±100 for the full control effect; nearly all actives have a fitted effect of over 55% in size
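In this reporter screen, reduction of luminescence relative to DMSO vehicle indicated activity. Compounds and 5-fluorouridine were added together to 2,000 cells per well, incubated for 16 hr at 37 °C, then developed with ONE-Glo.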
SMN2 splice enh: SMN2 splice variant enhancement. HEK293 SMN2-luciferase splicing reporter, luminescence, 30-36 h. Potency, µM (series often up to 46.1 µM), inactives show top-dose activity change, positive = activation, most hits filed as activators. 210,000 compounds, 2.8% hits; note: % of control where 0% means no effect; nearly all actives have a fitted effect of over 55% in size
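qHTS luciferase splicing reporter: luminescence rises when SMN2 exon 7 is included in transfected HEK293 cells. Compound exposure lasted 30-36 h at 37C, with 4.5 mM final sodium butyrate as control, followed by a ONE-Glo read.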
FLuc modulator: counter-screen for miR-21 project: firefly luciferase inhibitors or activators | P08659 | purified FLuc, Km substrates, luminescence inhibition | Potency, µM (titrated, usually from 57.5 µM), for inactives: at the top dose activity change, negative = inhibition, hits mostly inhibitors | 360,000 compounds, 6.9% hits | AID 588342;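 note: plate controls were vehicle for no effect and reference inhibitor for full effect; nearly all actives have a fitted effect of over 55% in size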
Target sequence (P08659 whole entry, looked up): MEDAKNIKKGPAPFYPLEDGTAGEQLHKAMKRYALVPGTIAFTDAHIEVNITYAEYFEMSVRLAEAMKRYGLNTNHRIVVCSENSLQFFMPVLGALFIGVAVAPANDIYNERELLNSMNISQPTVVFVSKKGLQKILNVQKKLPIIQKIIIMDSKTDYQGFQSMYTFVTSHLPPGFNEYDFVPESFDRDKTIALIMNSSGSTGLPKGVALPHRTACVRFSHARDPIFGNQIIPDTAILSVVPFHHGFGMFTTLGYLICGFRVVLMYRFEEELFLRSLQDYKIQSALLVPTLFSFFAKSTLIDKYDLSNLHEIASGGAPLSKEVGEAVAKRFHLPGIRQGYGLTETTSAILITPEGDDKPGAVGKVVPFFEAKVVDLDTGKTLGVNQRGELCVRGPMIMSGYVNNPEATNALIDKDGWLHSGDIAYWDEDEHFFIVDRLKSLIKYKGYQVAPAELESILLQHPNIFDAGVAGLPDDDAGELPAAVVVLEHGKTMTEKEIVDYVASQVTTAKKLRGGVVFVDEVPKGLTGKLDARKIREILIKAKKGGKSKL
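Biochemical qHTS of compounds, final roughly 60 µM downward over six points, against 10 nM purified firefly luciferase using Km concentrations of substrates (10 uM D-luciferin, 10 uM ATP) in Tris acetate pH 7.5 buffer; luminescence output.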
* = called active by the depositor; [ ] = dose if it differs, or a comment. Calls come from the whole dose curve; as a rule, active = well fitted curve in the direction sought with a large enough effect; inconclusive = small, poorly fitted or top-dose-only effect, or another doubt; inactive = no such curve, though single readings can be large; an effect the other way counts as inactive or inconclusive. Potency is the fitted concentration of half-maximal effect.

Screening COc1ccc(OC)c(CCNC(=O)c2ccc3c(=O)[nH]c4c(C(=O)NC(C)C)sc(=S)n4c3c2)c1 returned ELG1 genotoxic -5.5%, Rab9 promoter act 3.4%, NPC1 prom act 12.8%, ELG1 repair inh 10.3µM* and FLuc modulator -18.6%.
Screening CCOC(=O)c1c(C)c(-c2ccccc2)n(CC(=O)Nc2cccc(C)c2C)c1C returned SMN2 splice enh -7.3% and FLuc modulator -7.6%.
`CC(=O)c1cccc(NC(=O)/C=C/c2ccc([N+](=O)[O-])s2)c1` gave ELG1 genotoxic 2.91µM*, Rab9 promoter act -36.2%, NPC1 prom act -34.5%, ELG1 repair inh inconclusive, SMN2 splice enh -81.8% and FLuc modulator -2.2%.
CCOc1ccc(N2CC(NC(=O)C(=O)c3c[nH]c4ccccc34)CC2=O)cc1 (stereo not drawn) was read as FLuc modulator -4.6%.
`COc1ccccc1NC1=C(N2CCCCC2)C(=O)c2ccccc2C1=O` gave ELG1 genotoxic -18.0%, Rab9 promoter act -45.3%, NPC1 prom act -39.4%, ELG1 repair inh 1.84µM*, SMN2 splice enh -104.7% and FLuc modulator -19.0%.
`O=C(COC(=O)c1cccnc1Cl)c1ccc(F)cc1` gave ELG1 genotoxic 7.5%, Rab9 promoter act 1.0%, NPC1 prom act 1.7%, ELG1 repair inh inconclusive, SMN2 splice enh 14.1% and FLuc modulator 3.01µM*.
COc1ccc2sc(NC(=O)NC(=O)c3c(Cl)cccc3Cl)nc2c1 was read as ELG1 genotoxic 0.2%, Rab9 promoter act -1.1%, NPC1 prom act 12.5%, ELG1 repair inh -6.9% and FLuc modulator 19µM*.
For CCOC(=O)N1CCN(C(=O)c2oc3ccc(S(=O)(=O)N4CCCCCC4)cc3c2C)CC1 the results were ELG1 genotoxic -9.5%, Rab9 promoter act -3.9%, NPC1 prom act -5.5%, ELG1 repair inh inconclusive, SMN2 splice enh -68.0% and FLuc modulator 4.9%.
O=C(COC(=O)c1cc([N+](=O)[O-])ccc1NCCO)c1ccc(Cl)cc1 was read as ELG1 genotoxic -4.6%, Rab9 promoter act -0.8%, NPC1 prom act -3.5%, ELG1 repair inh inconclusive, SMN2 splice enh -8.1% and FLuc modulator -1.3%.
Screening O=C(CSc1ccc(-c2cccs2)nn1)Nc1cccc(F)c1 returned FLuc modulator 23.9µM*.
Screening COC(=O)Cc1csc(NC(=O)c2ccc3ncsc3c2)n1 returned ELG1 genotoxic 16.4%, Rab9 promoter act inconclusive, NPC1 prom act 21.5%, ELG1 repair inh inconclusive and FLuc modulator 23.9µM*.
For CCN(CC)S(=O)(=O)c1cc(C(=O)Oc2cccc(-c3cnc4ccccc4n3)c2)ccc1OC the results were ELG1 genotoxic 9.8%, Rab9 promoter act inconclusive, NPC1 prom act inconclusive, ELG1 repair inh inconclusive, SMN2 splice enh 12.6µM* and FLuc modulator -17.1%.
For O=C(CN1CCN(c2ccccn2)CC1)Nc1ccc([N+](=O)[O-])cc1C(=O)Nc1ccccc1F the results were ELG1 genotoxic -8.6%, Rab9 promoter act -2.1%, NPC1 prom act -0.6%, ELG1 repair inh 11.6µM* and FLuc modulator 1.3%.
For Cc1ccc(-n2ncc3c(NNC(=O)c4ccco4)ncnc32)cc1Cl the results were ELG1 genotoxic inconclusive, Rab9 promoter act 9.2%, NPC1 prom act 14.8%, ELG1 repair inh inconclusive and FLuc modulator 8.49µM*.
O=C(Nc1ccccc1)c1ccc(Br)o1 was read as ELG1 genotoxic 17.3%, Rab9 promoter act 14.6%, NPC1 prom act 16.0%, ELG1 repair inh inconclusive, SMN2 splice enh 19.6% and FLuc modulator inconclusive.
`O=C(O)c1ccc(-n2cccc2/C=N\NC(=O)c2cc3cc(Br)ccc3o2)cc1` gave ELG1 genotoxic -1.9%, Rab9 promoter act -1.9%, NPC1 prom act -4.2%, ELG1 repair inh 4.7% and FLuc modulator 15.1µM*.
For COc1cccc(-c2noc(-c3cc4ccccc4oc3=O)n2)c1OC the results were FLuc modulator 2.69µM*.
For COc1nc(N)nc(NC23CC4CC(CC(C4)C2)C3)n1 the results were ELG1 genotoxic inconclusive, Rab9 promoter act 4.6%, NPC1 prom act 7.1%, ELG1 repair inh inconclusive, SMN2 splice enh 27.6% and FLuc modulator 5.36µM*.
O=C(Cn1nc(C(F)(F)F)c2c1CCCC2)Nc1ccc(F)c(Cl)c1 was read as SMN2 splice enh -8.4% and FLuc modulator -13.8%.
For O=[N+]([O-])c1ccc(CSCc2ccc(Cl)cc2)cc1 the results were SMN2 splice enh -5.4%[9.22 µM].
`CCCOC(=O)c1ccc(NC(=O)c2ccoc2C)cc1` gave ELG1 genotoxic 15.3%, Rab9 promoter act 1.58µM*, NPC1 prom act 3.16µM*, ELG1 repair inh inconclusive, SMN2 splice enh inconclusive and FLuc modulator 9.53µM*.
Screening Cc1ccc(-c2n[nH]c3c2C(c2ccccc2)N(c2ccc(C(=O)O)cc2)C3=O)cc1 (stereo not drawn) returned ELG1 genotoxic -0.1%, Rab9 promoter act -1.6%, NPC1 prom act -0.6%, ELG1 repair inh 0.5% and FLuc modulator inconclusive.
For CCn1c(CN2CCCCC2)nc2cc(S(=O)(=O)N3CCCCC3)ccc21 the results were ELG1 genotoxic -2.9%, Rab9 promoter act -2.1%, NPC1 prom act -2.1% and ELG1 repair inh -1.8%.
Screening CCOC(=O)c1ccc(NC2=CC(c3ccc(F)cc3)N(c3ccc(C(=O)OCC)cc3)C2=O)cc1 (stereo not drawn) returned SMN2 splice enh 1.6% and FLuc modulator 0.4%.
Screening CC(=O)Nc1ccc(NC(=O)c2cc(-c3cc(C)cc(C)c3O)n[nH]2)cc1 returned ELG1 genotoxic -7.1%, Rab9 promoter act 2.8%, NPC1 prom act 8.3%, ELG1 repair inh 23.1µM* and FLuc modulator 3.38µM*.
Cc1ccc(-c2oc3ccccc3c(=O)c2O)cc1 was read as ELG1 genotoxic 23.1µM*, Rab9 promoter act 26.7%, NPC1 prom act 25.2%, ELG1 repair inh inconclusive, SMN2 splice enh 5.5% and FLuc modulator inconclusive.
Screening C/C(=N\Nc1ccc(C(=O)O)cc1)c1ccc(Br)cc1 returned ELG1 genotoxic inconclusive, Rab9 promoter act 0.0891µM*, NPC1 prom act inconclusive, ELG1 repair inh inconclusive and FLuc modulator 0.19µM*.
`CCSc1ncc(Cl)c(C(=O)N(Cc2ccc(N(C)C)cc2)Cc2ccco2)n1` gave SMN2 splice enh -19.0% and FLuc modulator -10.0%.
Screening Cc1occc1C(=O)Nc1cccc([N+](=O)[O-])c1 returned ELG1 genotoxic -2.7%, Rab9 promoter act -0.2%, NPC1 prom act -0.3%, ELG1 repair inh 11.4%, SMN2 splice enh 7.1% and FLuc modulator 1.1%.
